Experimental findings from PubChem BioAssay (NCATS) are described below.

The structures appear in SMILES notation. Records with an inconclusive call do not appear. Activity calls are given as the source filed them. Calls come from the whole dose curve; as a rule, active = well fitted inhibition curve with a large enough effect; inconclusive = small, poorly fitted or top-dose-only effect; inactive = no such curve, though single readings can be large or run the other way.
% is set by controls: 0 for no effect and ±100 for the full control effect; potency is the fitted concentration of half-maximal effect.

For the assay, the target named is Cytochrome P450 3A7 (Homo sapiens) (UniProt P24462). As to the kind of experiment: Cytochrome P450 family 3 subfamily A member 7 (CYP3A7) small molecule antagonists: luciferase biochemical qHTS assay (AID 1963596). Note: nearly all actives have a fitted effect of over 40% in size. Conditions: P450-Glo CYP3A7 enzyme luminescence, 1 h; series mostly up to 57.4 µM; activity change, negative = inhibition: at the top concentration. In short, it runs like this: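 P450-Glo luminescent assay: CYP3A7 enzyme converts a proluciferin substrate to luciferin, detected by luciferase reagent; light proportional to activity. Compounds in DMSO preincubated 10 min with enzyme-substrate mix at room temperature, then NADPH regeneration added for 1 h.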
Cytochrome P450 3A7 (Homo sapiens), sequence (P24462 whole entry, looked up): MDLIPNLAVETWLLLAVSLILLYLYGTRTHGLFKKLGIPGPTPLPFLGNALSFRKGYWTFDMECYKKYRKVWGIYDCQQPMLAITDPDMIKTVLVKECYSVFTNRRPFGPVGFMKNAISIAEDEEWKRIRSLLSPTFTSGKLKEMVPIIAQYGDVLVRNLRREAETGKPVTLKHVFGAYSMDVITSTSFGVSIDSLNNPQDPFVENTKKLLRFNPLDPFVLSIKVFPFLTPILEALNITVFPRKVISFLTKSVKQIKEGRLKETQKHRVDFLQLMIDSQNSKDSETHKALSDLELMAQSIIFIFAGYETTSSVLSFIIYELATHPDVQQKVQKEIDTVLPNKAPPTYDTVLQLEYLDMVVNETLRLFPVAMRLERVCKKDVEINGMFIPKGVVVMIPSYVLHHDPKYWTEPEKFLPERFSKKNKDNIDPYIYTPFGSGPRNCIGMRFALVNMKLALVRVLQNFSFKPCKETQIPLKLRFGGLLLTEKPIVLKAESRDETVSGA
For orientation: qHTS replaces the single test concentration by a dilution series.
Regarding `Cc1c(C(=O)NCCO)[n+](=O)c2ccccc2n1[O-]`, the “activity change, negative = inhibition” value is 24.1% (inactive).

Regarding `CC[N+](CC)(CC)CCOC(=O)C(C1CCCC1)C1CCCC1`, the “activity change, negative = inhibition” value is -23.7% (inactive).

Take `NC(=O)NS(=O)(=O)c1ccc(Cl)cc1`: the “activity change, negative = inhibition” value is 0.53% (inactive).

Take `FC(F)(F)C(Cl)Br` (stereo not given): the “activity change, negative = inhibition” value was -7.54% (inactive).

On to `CN1[C@@H]2CC[C@H]1CC(OC(=O)C(O)c1ccccc1)C2` (stereo not given in full), for which the “activity change, negative = inhibition” value is 2.89% (inactive).

On to `C=C(CC)C(=O)c1ccc(OCC(=O)O)c(Cl)c1Cl`, for which the “activity change, negative = inhibition” value is -27.9% (inactive).

In the case of `Cc1ncc(COP(=O)(O)O)c(C=O)c1O`, the “activity change, negative = inhibition” value was 8.43% (inactive).

In the case of `CC(C)(C)c1cc(C=O)cc(C(C)(C)C)c1O`, the “activity change, negative = inhibition” value was 2.83% (inactive).

As for `CC(=O)Nc1ccn(C2COC(COC(=O)c3ccccc3)O2)c(=O)n1` (stereo not given), the “activity change, negative = inhibition” value is -3.07% (inactive).

For `CC(=O)N(CC(O)CO)c1c(I)c(C(=O)NCCO)c(I)c(C(=O)NCC(O)CO)c1I` (stereo not given), the “activity change, negative = inhibition” value is 3.44% (inactive).

For `C=CCc1ccc(O)c(OC)c1`, the “activity change, negative = inhibition” value is -24.5% (inactive).

Consider `CC1(C)OC[C@@H]2O[C@@]3(C(=O)O)OC(C)(C)O[C@H]3[C@@H]2O1`, for which the “activity change, negative = inhibition” value is -8.79% (inactive).

Turning to `O=C(O)CCCCCCCC(=O)O`, the “activity change, negative = inhibition” value was -25.8% (inactive).

With `CCOC(=O)c1ccccc1O`, the “activity change, negative = inhibition” value was -10.6% (inactive).

For `NC(Cc1ccc(Cl)cc1)C(=O)O` (stereo not given), the activity change, negative = inhibition is -2.28% [at 0.91 µM] (inactive).

For the compound `CCCCCCCCCCCCCCCCO`, the “activity change, negative = inhibition” value is 8.09% (inactive).

In the case of `CCCCS(=O)(=O)N[C@@H](Cc1ccc(OCCCCC2CCNCC2)cc1)C(=O)O`, the “activity change, negative = inhibition” value was -5.96% (inactive).

Take `O=c1[nH]c(=O)n([C@H]2C[C@H](O)[C@@H](CO)O2)cc1C(F)(F)F`: the “activity change, negative = inhibition” value was -14.1% (inactive).

In the case of `NC(=O)NS(=O)(=O)c1ccc(N)cc1`, the “activity change, negative = inhibition” value was 0.271% (inactive).

On to `C[N+](C)(C)CCOC(N)=O`, for which the “activity change, negative = inhibition” value is 11% (inactive).

As to `C[C@H](O)C(=O)Nc1c(I)c(C(=O)NC(CO)CO)c(I)c(C(=O)NC(CO)CO)c1I`, the “activity change, negative = inhibition” value was 1.54% (inactive).

Regarding `O=C(O)Cc1csc(-c2ccc(Cl)cc2)n1`, the “activity change, negative = inhibition” value was 15% (inactive).

Turning to `O=C(Cn1ccnc1[N+](=O)[O-])NCCO`, the “activity change, negative = inhibition” value was 3.44% (inactive).

As for `COCC(=O)Nc1c(I)c(C(=O)NCC(O)CO)c(I)c(C(=O)N(C)CC(O)CO)c1I` (stereo not given), the “activity change, negative = inhibition” value was 28.4% (inactive).

`Cc1c(F)c(N2CCNC(C)C2)cc2c1c(=O)c(C(=O)O)cn2C1CC1` (stereo not given): the “activity change, negative = inhibition” value is -0.013% (inactive).

For `Cc1scc2c1N(C(=O)CN1CCN(C)CC1)c1ccccc1NC2=O`, the “activity change, negative = inhibition” value is 2.37% (inactive).

Take `CC(=O)OCC(=O)Nc1cc(C#N)cc(NC(=O)COC(C)=O)c1Cl`: the “activity change, negative = inhibition” value was -0.546% (inactive).

Regarding `C[C@]12CCC(=O)C=C1CC[C@@H]1[C@@H]2[C@@H](O)C[C@@]2(C)[C@H]1CC[C@]2(O)C(=O)CO`, the “activity change, negative = inhibition” value is 4.14% (inactive).

In the case of `CC(C)(C)c1ccc(C(O)CCCN2CCC(C(O)(c3ccccc3)c3ccccc3)CC2)cc1` (stereo not given), the “activity change, negative = inhibition” value is -25.1% (inactive).

As for `CCn1c(=O)c(-c2ccc(-c3cncs3)cc2Cl)cc2cnc(Nc3ccc(N4CCN(C)CC4)cc3)nc21`, the Potency is 3.01 µM (active).

Turning to `Cc1c(C)c2c(c(C)c1OC(=O)c1cccnc1)CC[C@@](C)(CCC[C@H](C)CCC[C@H](C)CCCC(C)C)O2`, the “activity change, negative = inhibition” value is -25.2% (inactive).

As for `CCCCCCCCCCC(CO)CCCCCCCC` (stereo not given), the “activity change, negative = inhibition” value was -15.3% (inactive).

Regarding `Cc1cc(C(C)(C)C)c(O)c(C(C)(C)C)c1`, the “activity change, negative = inhibition” value is -0.993% (inactive).

Regarding `CNCCC(Oc1ccccc1OC)c1ccccc1` (stereo not given), the “activity change, negative = inhibition” value is -0.525% (inactive).

With `O=C(O)c1ccccc1O`, the “activity change, negative = inhibition” value was 13.5% (inactive).

On to `CC(=O)OCC(COC(C)=O)OC(C)=O`, for which the “activity change, negative = inhibition” value was -5.81% (inactive).

For the compound `COc1cc(NS(=O)(=O)c2ccc(N)cc2)ncn1`, the “activity change, negative = inhibition” value was -1.46% (inactive).

Consider `COc1ccccc1O`, for which the “activity change, negative = inhibition” value was 12.9% [at 115 µM] (inactive).

For the compound `CN1[C@@H]2CC[C@H]1CC(OC(=O)c1c[nH]c3ccccc13)C2` (stereo not given in full), the “activity change, negative = inhibition” value was -26.4% (inactive).

Consider `CC1(C)Oc2ccc(C#N)cc2[C@@H](N2CCCC2=O)[C@@H]1O`, for which the “activity change, negative = inhibition” value is -16.7% (inactive).
